# Test results as given in ChEMBL document CHEMBL4513216, “Probing the Open Global Health Chemical Diversity Library for Multistage-Active Starting Points for Next-Generation Antimalarials” (ACS Infect Dis, 2020).
# Hit rate of the full screen: of about 68,000 compounds, about 2,700 (4%) showed an effect of 50% or more. The sample holds strong results, similar compounds and a random draw of the others, so the mix is not that of the screen.
# Tested on: Plasmodium berghei
# Assay: Screen against P. berghei liver stage (PbLuc), transformed with Luciferase, at 2uM
# Type: functional, HepG2
# Conditions: tested at 2 uM
row,Structure (SMILES),INHIBITION [%]
1,CN(CCn1nc2ccccn2c1=O)CC(=O)N1CCCC1,17.19
2,COCCNC(=O)c1nnc2ccc(N3CCOCC3)cc2n1,26.54
3,Cn1nc(C(=O)N2CCOCC2)cc1C(=O)Nc1ccc(Cl)cc1Cl,61.02
4,CN(C)S(=O)(=O)N1CC[C@]2(C[C@H](OCc3ccccn3)CO2)C1,-51.66
5,CCc1nnc(SCc2nonc2C)n1C1CC1,-11.87
6,Fc1ccc(OCCNC2CCN(Cc3ccncc3)CC2)c(F)c1,4.19
7,Cc1nc(CNC(=O)NC(C)c2ccc3c(c2)OCCCO3)cs1 (configuration not stated),-10.62
8,CC(NC(=O)NCCS(C)(=O)=O)c1ccc2c(c1)CCC(=O)N2 (configuration not stated),60.13
9,CC(NCc1ccncc1)c1cc2c(cc1Br)OCCO2 (configuration not stated),42.7
10,NC(=O)CC1CCN(C(=O)c2csc(-c3ccccc3F)n2)CC1,51.96
11,CCN1C[C@H]2CCN(C(=O)Cc3cccc(OC)c3)CC[C@H]2S1(=O)=O,-8.72
12,O=C(NCC1CCCOC1)c1ccc(-c2cccs2)[nH]c1=O (configuration not stated),38.67
13,CN(Cc1ccccc1CN1CCCC1)C(=O)c1c[nH]c(=O)[nH]1,0.31
14,O=C(NCc1cncc2c1CCN(C1CCOCC1)C2)c1ccno1,36.06
15,Cc1cc(S(=O)(=O)Nc2onc(C)c2C)sc1C,36.28
16,Cc1nc(O)cc([C@@H]2CN(C(=O)C3CC3)C[C@H]2c2ccccc2F)n1,-7.22
17,Cc1ccc(NC(=O)C2CSCN2C(=O)c2ccncc2)c(C)c1 (configuration not stated),11.95
18,Cn1cc(CC2CC(=O)N(Cc3ccc(Cl)cc3)C2=O)cn1 (configuration not stated),29.4
19,CC(C)[C@H]1CN(c2cnccn2)C[C@@H]1NC(=O)C1(C#N)CCOCC1,2.3
20,Cc1noc([C@H]2C[C@H]3OCC[C@H]3N(Cc3cccs3)C2)n1,-27.21
21,CCN1CCc2c(cccc2NC(=O)N(C)C2CCSC2)C1 (configuration not stated),51.9
22,Cc1ncccc1CNC(CCO)C1CCCCC1 (configuration not stated),-16.72

row,Structure (SMILES),INHIBITION [%]
1,CCc1nc(CC(=O)NCC2(C(N)=O)CCOCC2)cs1,55.36
2,CCc1noc(-c2ccc(SCC(=O)O)nc2)n1,47.9
3,O=C(NCCCn1nc2ccccn2c1=O)NC(C1CC1)C1CC1,-35.46
4,Cn1cc(CN2CCCC(CCc3c(F)cccc3F)C2)cn1 (configuration not stated),43.27
5,CSCC(=O)N1CCOC(c2nc(C(C)(C)C)n[nH]2)C1 (configuration not stated),-17.77
6,CC(=O)N(Cc1ncc(C)o1)C1CCN(Cc2cc(C)on2)C1 (configuration not stated),1.04
7,CCc1ccccc1N1CC(c2nnc(N)s2)CC1=O (configuration not stated),51.78
8,CC(NC(=O)NCCCN(C)C)c1ccc2c(c1)CCC(=O)N2 (configuration not stated),2.08
9,Cc1cc(CCC(=O)N2CCOCC2)ccc1Br,33.64
10,CCCNC(=O)NCc1nc(C)c(C)o1,22.34
11,O=C(Nc1cccc(OC(F)F)c1)C1CN(S(=O)(=O)C2CC2)C1,21
12,Cc1nn(C)c(C)c1CCC(=O)NCC1(C(N)=O)CCOCC1,25.73
13,CNS(=O)(=O)c1ccc(C(=O)NCc2ccnc(OC)c2)cc1,27.44
14,Cn1cc(-c2cc(C(F)F)n3nc(CCC(=O)O)nc3n2)cn1,48.58
15,CCS(=O)(=O)CCN(CC1CCCO1)C1CCCC1 (configuration not stated),-19.27
16,O=C(Cn1cc(C(=O)O)cn1)Nc1c(Cl)cccc1Cl,6.26
17,Cc1ncc(CN(C)C(=O)Nc2cccc(N3CCOC3=O)c2)s1,-127.85
18,CCc1nc(-c2noc3ccc(C(=O)NCCN(C)C)cc23)co1,-18.52
19,CC(C)CN1CCN(C(=O)CCn2cccn2)CC1,0.74
20,OCC1CCC2(CC1)CN(Cc1ccccc1F)Cc1ccccc1O2 (configuration not stated),2.71
21,N#Cc1cccc(N2CCCC3(CN(C(=O)NC4CC4)CCO3)C2)c1 (configuration not stated),6.36
22,CS(=O)(=O)N1C[C@@H]2CC[C@H]1CN(Cc1ccncc1)C2,-56.9

row,Structure (SMILES),INHIBITION [%]
1,Cc1nc(C2CCCN(C(=O)CCn3ccccc3=O)C2)no1 (configuration not stated),47.23
2,Cc1ccc([C@]2(O)CC[C@H]3CN(Cc4cc(C)c(O)c(C)c4)C[C@H]32)nc1,13.65
3,CC(CO)NC(=O)Nc1ccc(CC#N)cc1 (configuration not stated),20.32
4,CCc1ccc(C2NCCc3cc4c(cc32)OCCO4)cc1 (configuration not stated),-5.98
5,O=C(CN1CC(n2cccn2)C1)NCCc1c[nH]c2ccccc12,25.74
6,COCCN1CCC(c2nc3cc(C)ccc3[nH]2)CC1,8.33
7,O=C(CCc1ccccc1F)NS(=O)(=O)c1ccc2c(c1)OCCO2,7.71
8,Cc1ccsc1C(=O)N1CC(C(=O)NCC2CC2)C2(CCOCC2)C1 (configuration not stated),2.41
9,CN(C)S(=O)(=O)N1CCC(C(O)c2ccc(Cl)cc2)CC1 (configuration not stated),24.36
10,CCn1c(NCc2cccnc2)nc2c(C)nn(C)c2c1=O,24.79
11,CC(C)C1CN(C(=O)Nc2cnn(CC(F)F)c2)CCO1 (configuration not stated),-5.66
12,CCCc1n[nH]c(C2CN(C(=O)Cn3ccccc3=O)CCO2)n1 (configuration not stated),-53.98
13,CS(=O)(=O)NCC1CCCN(C(=O)Nc2ccccc2Cl)C1 (configuration not stated),-7.21
14,CCNc1ncc(C(=O)NCc2ccc3nsnc3c2)cn1,86.69
15,CCn1ncnc1C(C)Nc1cc(C)c2ccc(SC)cc2n1 (configuration not stated),-35.22
16,CCNC(=O)[C@@H]1C[C@@H](NC(=O)c2ccc(C#N)cc2)CN1CCCSC,22.89
17,Cn1cc(CN2CCOC(c3cccc(-c4cccc(F)c4)n3)C2)cn1 (configuration not stated),53.16
18,CCCc1nn(C2CCN(C3CC3)C2=O)c(=O)o1 (configuration not stated),-8.5
19,Cc1nn(C)c(C)c1CC(=O)NCC1(C(N)=O)CCOCC1,60.59
20,COCCN1CCOCC12CCN(C(=O)c1ccoc1)CC2,52.62
21,CCn1nccc1CN(C)C(=O)Cn1nc(C)cc1C,-47.19
22,CN(C)c1cc(CNC(=O)c2ccccc2Cl)ccn1,17.19

row,Structure (SMILES),INHIBITION [%]
1,CCCc1nn(C2CCN(C(C)C)C2=O)c(=O)o1 (configuration not stated),-78.95
2,CC1CN(C)c2ccccc2CN1C(=O)c1cc(C#N)cn1C (configuration not stated),3.49
3,CCOc1cc(CNC(=O)CNC(=O)CC2CCCCC2)ccn1,9.29
4,CC(C(=O)NCc1ccnc(N2CCCCCC2)c1)n1cccn1 (configuration not stated),53.33
5,O=C(Nc1ccncc1)C1=NN(c2ccccc2)C(=O)CN1,17.59
6,O=C(O)C1CCCN(C(=O)CCn2ccc3c(Cl)cccc32)C1 (configuration not stated),-23.9
7,CC(C)SCC(=O)NCc1cc2n(n1)CCCN(C1CCCCC1)C2,50.02
8,COc1cccc(CC(=O)NC2CCCc3cn[nH]c32)c1 (configuration not stated),-1.29
9,COC1COC2(CCN(Cc3ccco3)CC2)C1 (configuration not stated),24.91
10,Cn1nc(C(=O)N2CCOCC2)cc1C(=O)Nc1c(Cl)cccc1Cl,13.45
11,Cc1ccc(NC(=O)C2CSCN2C(=O)c2cnccn2)cc1C (configuration not stated),54.2
12,CC(C)Cn1cncc1Cn1cccc(C(F)(F)F)c1=O,1.22
13,NS(=O)(=O)N1CCC(C(=O)Nc2cccc(OC(F)F)c2)CC1,50.98
14,CCc1cc(NCC(N)=O)nc(N2CCCCC2)n1,55.18
15,CC(NC(=O)N1CCc2sccc2C1)c1nncn1C (configuration not stated),64.21
16,Cn1cc(CN2C[C@H]3CCN(C(=O)c4cscn4)C[C@H]3C2)cn1,34.24
17,O=C(CCc1ccc(F)cc1)NS(=O)(=O)c1ccc2c(c1)OCCO2,-15.92
18,COc1ccc(C(C)NC(=O)NCCCn2cncn2)cc1F (configuration not stated),-40.52
19,CC(C)Oc1cccc(CNC(=O)N2CCC(N3CC=CC3)C2)c1 (configuration not stated),-21.25
20,CNc1cc(C(=O)N2CCOC(C(=O)NC3CCCC3)C2)ccn1 (configuration not stated),-5.76
21,CCc1n[nH]c(C2CN(CCCS(C)(=O)=O)CCO2)n1 (configuration not stated),24.65
22,CCn1cncc1Cn1cccc(C(F)(F)F)c1=O,10.1

row,Structure (SMILES),INHIBITION [%]
1,O=C1Nc2ccccc2CC12CCCN2Cc1ccc(F)cc1 (configuration not stated),-0.14
2,CN1CCN(C(=O)NC2CCCC2)Cc2cccnc21,11.87
3,O=C(NCC1CCCOC1)c1ccc(-c2ccccc2)[nH]c1=O (configuration not stated),4.96
4,CN(Cc1cccnc1)CC1CN(C(=O)C2CC2)Cc2nccn2C1 (configuration not stated),6.8
5,O=C1CCCN1Cc1ncn2c1CN(C(=O)c1cccc(F)c1)CCC2,21.33
6,CCC(CO)(CO)NC(=O)C1CCC(=O)N(CCc2ccccc2)C1 (configuration not stated),-19.02
7,CN1CCN(C2CCN(Cc3nc(-c4ccoc4)no3)CC2)C1=O,-17.31
8,COC(=O)c1ccc(Cl)c(NS(=O)(=O)c2cnn(C)c2)c1,50.48
9,CN1CCC(N(C)CCC(=O)N2CCC(Cc3ccc(F)cc3)CC2)C1 (configuration not stated),20.36
10,COC1CCN(C(=O)c2csc(-c3ccccc3F)n2)CC1,10.91
11,CN(Cc1ncc[nH]1)CC(c1cccs1)N1CCOCC1 (configuration not stated),62.46
12,Cc1ncsc1CCN(C)C(=O)C(c1cccnc1)N1CCOCC1 (configuration not stated),-13.13
13,CC(C)c1n[nH]c(C2CN(C(=O)CCc3cscn3)CCO2)n1 (configuration not stated),53.33
14,CCn1c(C)nnc1CN(C)C1CCN(Cc2sc(C)nc2C)C1 (configuration not stated),65.3
15,CC(C)S(=O)(=O)NCC(Cc1cccc(F)c1)N1CCNC1=O (configuration not stated),53.44
16,Cc1ncccc1OC1(C(=O)NCCNc2ccccc2)CCNCC1,-25.28
17,O=C(C1CC1)N1CCCC1c1nnc2n1CCCCC2 (configuration not stated),58.29
18,Cc1nn(C)c(N2CCOCC2)c1CNCC1CCS(=O)(=O)C1 (configuration not stated),5.17
19,Cc1cccc(C(=O)N2CCCCC2c2[nH]ncc2S(C)(=O)=O)c1 (configuration not stated),52.69
